# Activity calls are given as the source filed them.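 How the source made its calls: active means high combined rank on largest and smallest cell-count-weighted shift across three tests, rank score above 45, floors 50 and 25 (some results past the limit were not filed as active); inactive means the rest.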
# Test: activators of LNCaP cell differentiation, retest, confirmation, side scatter shift, flow cytometry (AID 1069);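 further: LNCaP human prostate cancer cells in low-serum medium with charcoal-stripped FBS; percent of cells with raised granularity gated so DMSO controls show 10%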
# Conditions: 4 d, stronger effect = higher value
SMILES,side scatter shift (at 100 µM),"side scatter shift (side scatter shift, at 10 µM)"
O=C(Cn1c(=O)[nH]c2ccsc2c1=O)NC1CCCCCC1,2.5% (inactive),5.85%
COc1ccc(-c2ccc(-c3noc(-c4ccccc4)n3)c(OC)n2)cc1,56.7% (inactive),22.5%
COc1ccccc1NC(=O)c1nc[nH]c1C(=O)Nc1ccccc1OC,50.5% (inactive),5.65%
CCN(CCCNS(=O)(=O)c1ccc2c(c1)oc(=O)n2C)c1cccc(C)c1,22.2% (inactive),4.85%
Cn1c(=O)cc(OCC(=O)NCCCN2CCN(c3ccccc3F)CC2)c2ccccc21,66.5% (active),4.5%
Cc1cc(NC(=O)c2noc3c2CCc2ccccc2-3)n(-c2ccccc2)n1,21.9% (inactive),12.4%
CC(C)n1c(=S)[nH]c2c1c(=O)[nH]c(=O)n2C,8.1% (inactive),2.4%
CC(C)(C)C1CCc2onc(C(=O)Nc3cnn(Cc4ccc(F)cc4)c3)c2C1 (stereo unspecified),25.8% (inactive),3.7%
CCn1c(=O)cc(OCC(=O)NCCCN2CCN(c3cccc(Cl)c3)CC2)c2ccccc21,40% (inactive),18.3%
O=C(CN1CCN(Cc2ccc3c(c2)OCO3)CC1)N1CCc2[nH]c3ccc(F)cc3c2C1,20.8% (inactive),7.3%
Cn1nc(-c2ccc(Cl)cc2)c2cc(C(=O)NCCCN3CCCC3)sc21,31.6% (active),66.5%
O=c1cc(N2CCc3ccccc3C2)[nH]c(=O)n1C1CCCCC1,16.8% (inactive),5.9%
O=C(CCN1C(=O)COc2ccccc21)NCCCN1CCN(c2ccccc2F)CC1,21% (inactive),4.4%
Cc1cc(C)c2c(=O)n(CC(=O)NCCCN3CCN(c4ccccc4F)CC3)sc2n1,20% (inactive),6.8%
CCCOc1ccc2nc(NC(=O)OC)[nH]c2c1,8.3% (inactive),2.95%
CCN(CC)CCCNC(=O)c1cc2c(-c3ccc(Cl)cc3)nn(C)c2s1,61.5% (active),81.5%
CCOC(=O)N1CCC(NC(=O)C2CCCN(Cc3nc(-c4cccc(Cl)c4)oc3C)C2)CC1 (stereo unspecified),21.2% (inactive),5.35%
COc1cc(C2C3=C(Nc4ncnn42)c2ccccc2CC3)cc(OC)c1OC (stereo unspecified),11.2% (inactive),4.5%
CC(C)(C)c1ccc(C(O)CCCN2CCC(C(O)(c3ccccc3)c3ccccc3)CC2)cc1 (stereo unspecified),16.7% (inactive),14.8%
CCN(CC)CCCNC(=O)c1cc(-c2cccc(Cl)c2)on1,4.1% (inactive),4.25%
Cc1ccc(CNc2nc3ccccc3n3nnnc23)cc1,33.1% (inactive),7%
Cc1ccc(-c2noc(CCC(=O)NC3CCN(Cc4ccccc4)CC3)n2)cc1,33.3% (inactive),4.5%
Cc1ccccc1-c1nc(CN2CCC(C(=O)NCc3ccco3)CC2)c(C)o1,41.1% (inactive),3.2%
CC(C)Cc1nc2oc3c(N4CCN(CCO)CC4)ncnc3c2c2c1CCCC2,33.3% (inactive),5.25%
Cc1ccnc(NC(=O)CCC(=O)N(CC(=O)NC2CCCCC2)c2cccc(C)c2C)c1,11.1% (inactive),6.85%
Cc1cc(N2CCC(N(C)C3CCCC3)CC2)nc2cc(O)ccc12,65.4% (inactive),22.5%

SMILES,side scatter shift (at 100 µM),"side scatter shift (side scatter shift, at 10 µM)"
Cc1ccc(C)c2[nH]c(=O)c(CN(CCN3CCCC3)C(=O)Nc3cccc(Cl)c3)cc12,20% (inactive),49.6%
Cc1ccc(CN2CCSc3ccc(C(=O)N4CCN(c5ncccn5)CC4)cc32)cc1,18.6% (inactive),7.2%
CCc1ccc(NC(=O)NCCN2CCc3ccccc3C2)cc1,0% (inactive),8.75%
CCN1CCCC1CNC(=O)c1cc2c(-c3ccc(Cl)cc3)nn(C)c2s1 (stereo unspecified),35.7% (active),56.7%
COc1ccc(-n2c3c(cc(C(=O)N4CCC(C)CC4)c2=O)C(=O)CC(C)(C)C3)cc1,20% (inactive),1.8%
Cc1cccc(-c2nc(CN3CCCC(C(=O)NC4CCC(C)CC4)C3)c(C)o2)c1 (stereo unspecified),40% (inactive),5.9%
Nc1ccc(-c2nc3c(Cl)c(N)ccc3[nH]2)cc1,20.2% (inactive),4.7%
Cc1oc(-c2cccc(Cl)c2)nc1CN1CCC(C(=O)NCCCN2CCCC2=O)CC1,15.1% (inactive),2.65%
COc1ccc(OC)c(CNC(=O)CCNC(=O)Cn2ccc3ccccc3c2=O)c1,12.7% (inactive),7.3%
Cc1oc(-c2ccccc2F)nc1CN1CCC(C(=O)NCc2ccco2)CC1,23.3% (inactive),3%
Cn1c(=O)cc(OCC(=O)NCCCN2CCN(c3cccc(Cl)c3)CC2)c2ccccc21,20% (inactive),8.2%
Cn1c(C(=O)NCCN2CCN(c3ccccc3F)CC2)cc2c(=O)n(C)c3ccccc3c21,50% (inactive),7.7%
COc1ccc(CCNC(=O)C2CCCN(Cc3nc(-c4ccccc4C)oc3C)C2)cc1OC (stereo unspecified),25% (inactive),5.4%
COCCn1cc(C(=O)N2CCCC(C)C2)c2c3ccccc3n(C)c2c1=O (stereo unspecified),22.8% (inactive),3.2%
Cc1ccc(C)c(N2CCN(C(=O)CCNC(=O)Cn3ccc4ccccc4c3=O)CC2)c1,25% (inactive),10%
CCc1ccc(-c2nc(CN3CCC(C(=O)NCCc4ccc(OC)c(OC)c4)CC3)c(C)o2)cc1,35.3% (inactive),21%
Cc1nc2ncnn2c(C)c1CCC(=O)NCCCN1CCN(c2cccc(Cl)c2)CC1,37.9% (inactive),8.55%
CCN1C(=O)OC2(CCCCC2)C1(C)O (stereo unspecified),10.4% (inactive),12.7%
Cc1cc(=O)n2nc(N3CCCC(C(=O)NCCCN4CCc5ccccc5C4)C3)sc2n1 (stereo unspecified),17.4% (inactive),9.3%
Cc1cc(=O)oc(C)c1C(=O)NCCCN1CCN(c2ccccc2F)CC1,32.8% (inactive),2.1%
COCCn1c(=O)[nH]c2cc(C(=O)NCCCN3CCN(c4ccc(F)cc4)CC3)ccc2c1=O,37.9% (inactive),6.5%
CCCS(=O)(=O)N1CCCC(C(=O)NCCCN2CCN(c3ccc(F)cc3)CC2)C1 (stereo unspecified),8.2% (inactive),12.3%
O=C(Nc1cccc(Cl)c1)N1CCN(Cc2ccccc2)CC1,7.1% (inactive),10.2%
Cc1cc(C)n2nnnc2c1C#N,3.9% (inactive),6.4%
COc1ccc(N2CCN(CCCNC(=O)c3cc4sccc4n3C)CC2)cc1,51.6% (active),6.5%
Cc1cc(C)n2nc(SCC(=O)Nc3ccc(F)cc3)nc2n1,4% (inactive),2.8%

SMILES,side scatter shift (at 100 µM),"side scatter shift (side scatter shift, at 10 µM)"
CCN1CCN(CCNC(=O)C2CCCN(Cc3nc(-c4cccc(Cl)c4)oc3C)C2)CC1 (stereo unspecified),14.3% (inactive),32.2%
Cc1cc(NC(=O)CSc2nnc(Cn3c(=O)sc4ccccc43)n2-c2ccccc2C)no1,26.5% (inactive),8.25%
COc1ccc(C(CC(=O)O)NC(=O)Cc2ccccc2)cc1 (stereo unspecified),2.7% (inactive),3.1%
Cn1c(C(=O)NCCCN2CCN(c3cccc(Cl)c3)CC2)cc2c(=O)n(C)c3ccccc3c21,69.6% (active),5.45%
CC1CCCCN1CCNC(=O)c1cc2c(-c3ccccc3F)nn(C)c2s1 (stereo unspecified),42.4% (inactive),19.9%
Cc1ccc(S(=O)(=O)NCCCCC(NC(=O)OC(C)(C)C)C(=O)O)cc1 (stereo unspecified) (tested in a mixture with another compound),8.9% (inactive),5.45%
COc1cccc(Oc2cnc(N)nc2-c2ccc(OC)cc2O)c1,22.2% (inactive),6.3%
Cn1c(C(=O)NCCC2=CCCCC2)cc2c(=O)n3ccccc3nc21,11.5% (inactive),5.75%
Cc1oc(-c2ccc(Cl)cc2)nc1CN1CCC(C(=O)N2CCN(Cc3ccccc3)CC2)CC1,33.3% (active),53.7%
CCN(CC)CC(=O)Nc1ccc(-c2nc3cc(NC(=O)CN(CC)CC)ccc3o2)cc1,0% (active),42%
CCCN(CCC)CCNC(=O)C1CCN(Cc2nc(-c3ccc(Cl)cc3)oc2C)CC1,76.4% (active),74%
CCOC(=O)C1CCN(c2nc3ccccc3nc2C(C#N)C(=O)OCCOC)CC1 (stereo unspecified),11.8% (inactive),3.1%
O=C(CN1CCC(n2nnc3cc(F)ccc32)CC1)Nc1ccc2c(c1)CCC2,6.2% (inactive),1.9%
Cc1oc(-c2ccccc2F)nc1CN1CCC(C(=O)NCCC2=CCCCC2)CC1,29.4% (inactive),17.8%
COc1cccc(-c2cc(C(=O)N3CCCc4ccccc43)no2)c1,22.2% (inactive),1.8%
O=C(NCCCN1CCN(c2ccc(F)cc2)CC1)c1cccc(N2CCCC2=O)c1,51.9% (active),13.7%
Cc1cccc(-c2nsc(SCC(=O)Nc3nccs3)n2)c1,68.1% (active),6.2%
COc1ccc(-c2noc(CCC(=O)NCCCN3CCC(C)CC3)n2)cc1,23.8% (inactive),4.9%
CCOC(=O)N1CCN(C(=O)CCc2c(C)nc3c(c(C)nn3-c3ccc(C)c(C)c3)c2C)CC1,0% (inactive),6.6%
CCc1nn(C(C)C(=O)N2CCc3ccccc3C2)c(=O)c2cc3occc3n12 (stereo unspecified),5.5% (inactive),2.8%
CCOC(=O)c1ccccc1NC(=O)Cn1c(-c2nonc2N)nc2ccccc21,30.6% (active),27.1%
CCOc1cccc(-c2nnc3n2N=C(c2cc(OC)ccc2OC)CS3)c1,0% (inactive),14.1%
CC1CCCCN1CCNC(=O)c1ccc2c(=O)n(CCc3ccccc3)c(=O)[nH]c2c1 (stereo unspecified),59.5% (active),18.2%
Cc1ccccc1-c1nc(CN2CCCC(C(=O)NCc3cccnc3)C2)c(C)o1 (stereo unspecified),13.7% (inactive),7.35%
COc1ccc(-c2cc(C(F)(F)F)nc(N3CCN(Cc4ccccc4)CC3)n2)cc1OC,51.3% (active),5.3%
CCN1CCCC1CNC(=O)C1CCN(Cc2nc(-c3cccc(Br)c3)oc2C)CC1 (stereo unspecified),6.3% (active),60.2%
